High-throughput results as filed in PubChem BioAssay.
Caspase-1 inhib = caspase-1 (human) inhibition, allosteric or competitive | Caspase-1 enzyme, Ac-WEHD-AFC fluorogenic rate | Potency, µM (series often up to 57.5 µM), without a hit: at the top dose activity change, negative = inhibition, hits mostly inhibitors | actives 0.03% (n = 75,000) | AID 900;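 also: plate controls were vehicle for no effect and no substrate for full effect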
Target sequence (P29466 120-297 limits assumed): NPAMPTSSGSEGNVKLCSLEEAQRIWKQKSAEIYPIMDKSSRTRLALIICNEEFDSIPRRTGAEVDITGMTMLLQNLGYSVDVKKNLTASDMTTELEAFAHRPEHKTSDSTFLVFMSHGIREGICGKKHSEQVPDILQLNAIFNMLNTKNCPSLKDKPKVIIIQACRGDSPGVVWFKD
Target sequence (P29466 317-404 limits assumed): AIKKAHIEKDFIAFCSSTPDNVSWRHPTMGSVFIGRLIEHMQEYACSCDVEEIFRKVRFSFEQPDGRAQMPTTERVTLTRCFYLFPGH
15-hLO inh = inhibitors of human 15-lipoxygenase (ALOX15) | purified 15hLO-1, xylenol orange hydroperoxide absorbance | P16050 | AID 887 | actives 1.4% (n = 74,000) | Potency, µM (doses to about 57.1 µM), for inactives: at the top dose activity change, negative = inhibition, most hits filed as inhibitors; also: % is scaled to controls: 0 for no effect and ±100 for the full control effect; nearly all actives have a fitted effect of over 55% in size
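Inhibition is scored from a chromogenic endpoint. After 15 min enzyme-compound contact, arachidonic acid (50 uM final) reacts 6 min with 40 nM 15hLO-1 at room temperature, then Fe-XO reagent is added for 30 min and absorbance ratio recorded.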
DNA Pol III inh = inhibitors of bacterial DNA polymerase III holoenzyme; reconstituted DNA polymerase III holoenzyme replication, biochemical; actives 0.25% (n = 71,000); AID 603; Potency, µM (series often up to 57.1 µM), inactives show at the highest dose activity change, negative = inhibition; also: % is scaled to controls: 0 for no effect and ±100 for the full control effect
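Reconstituted *E. coli* holoenzyme (0.35 nM Pol III, 1 nM beta, 154 nM SSB, 2 nM primase) was preincubated with compound for 15 min at RT. Synthesis on 1.4 nM ssM13Gori ran 35 min, then was stopped with PicoGreen/EDTA and read as dsDNA fluorescence.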
Tau filament bind = binders of human tau filaments. recombinant tau filaments, thioflavin S fluorescence, 15 h; filaments grown with octadecylsulfate alongside compound. Potency, µM (titrated, usually from 57.1 µM), without a hit: at the highest dose activity change, negative = inhibition. actives 2% (n = 71,000);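 also: % is scaled to controls: 0 for no effect and ±100 for the full control effect; actives lower thioflavin S fluorescence by blocking filaments or displacing dye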
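Read-out: ThS fluorescence, 450 nm excitation/510 nm emission; lower signal marks blocked filament formation or displaced dye. Tau at 1 uM with 30 uM ODS, 10 uM ThS, 5 mM DTT, 100 mM NaCl, 10 mM HEPES pH 7.4; 15 h, 37 C.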
Casp7 inh = allosteric or competitive inhibitors of human caspase-7 | actives 0.02% (n = 75,000) | Potency, µM (titrated, usually from 57.5 µM), without a hit: at the highest dose activity change, negative = inhibition, actives largely listed as inhibitors | P55210 | AID 889 | recombinant caspase-7, Ac-DEVD-AFC fluorescence rate; active = well fitted inhibition curve with a large enough effect in the main read-out, with a control signal flat, not every such curve was filed as active; inconclusive = small, poorly fitted or top-dose-only effect, or a change in a side signal; also: % of control where 0% means no effect
Target sequence (P55210 24-198 limits assumed): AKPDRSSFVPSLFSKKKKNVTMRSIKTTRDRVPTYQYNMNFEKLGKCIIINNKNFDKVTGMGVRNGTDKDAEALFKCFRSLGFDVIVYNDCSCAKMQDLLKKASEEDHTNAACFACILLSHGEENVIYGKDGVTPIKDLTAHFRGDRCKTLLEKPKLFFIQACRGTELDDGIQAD
Target sequence (P55210 207-303 limits assumed): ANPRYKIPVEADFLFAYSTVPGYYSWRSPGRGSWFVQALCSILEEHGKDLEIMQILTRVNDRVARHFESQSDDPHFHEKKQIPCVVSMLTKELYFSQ
* = called active by the depositor; [ ] = another dose, or the depositor's remark. Sampled rows, rich in hits. Any-hit rate of the full collection: about 3.2%. Unless noted, calls follow the shape of the dose curve; as a rule, active = well fitted curve in the direction sought with a large enough effect; inconclusive = small, poorly fitted or top-dose-only effect, or another doubt; inactive = no such curve, though single readings can be large; an effect the other way counts as inactive or inconclusive. Potency is read from the fitted curve at half-maximal effect.

`COc1cccc(-c2nccc(NCc3ccc(OC)cc3OC)n2)c1` gave Caspase-1 inhib -7.4%, 15-hLO inh -5.6%, DNA Pol III inh 2.0%, Tau filament bind -7.1% and Casp7 inh -7.1%.
`O=C(Oc1ccccc1)N1CCC2(CC1)CCN(c1ccncc1)CC2` gave Caspase-1 inhib -0.7%, 15-hLO inh 7.7%, DNA Pol III inh -4.7%, Tau filament bind 46.2% and Casp7 inh -0.3%.
For CCOC(=O)[C@]1(C(NC(=O)OC)c2cccc(F)c2)CCCC1=O (stereo partly specified) the results were Caspase-1 inhib -1.1%[11.5 µM], 15-hLO inh 5.0%[11.4 µM] and Casp7 inh 1.5%[11.5 µM].
Screening CCN1CCN(c2cc(C)c3cc(NC(=O)c4cnccn4)ccc3n2)CC1 returned Caspase-1 inhib -2.5%, 15-hLO inh -11.1%, DNA Pol III inh -10.1%, Tau filament bind 10µM* and Casp7 inh -4.7%.
`NC1=N[C@H](c2ccc(Cl)cc2)N(c2ccc(S(N)(=O)=O)cc2)C(N)=N1` gave Caspase-1 inhib -0.3%[11.5 µM], 15-hLO inh 7.6%[11.4 µM], DNA Pol III inh -9.3%[11.4 µM], Tau filament bind 6.5%[11.4 µM] and Casp7 inh -2.3%[11.5 µM].
Clc1cc2c(c(CSC3=NCN(CC4CC4)CN3)c1)OCOC2 was read as Caspase-1 inhib 1.4%[11.5 µM], 15-hLO inh 10.5%[11.4 µM], DNA Pol III inh -9.2%[11.4 µM], Tau filament bind 17.8%[11.4 µM] and Casp7 inh -1.8%[11.5 µM].
For C#CCCCO/N=C1/C[C@@H](O)[C@@H](O)[C@@H]2[C@@H]3C(=O)N(c4cccc(Oc5ccccc5)c4)C(=O)[C@H]3CC[C@H]12 the results were Caspase-1 inhib 0.2%[11.5 µM], 15-hLO inh -5.0%[11.4 µM] and Casp7 inh 3.8%[11.5 µM].
Cc1cc2ccccc2c[n+]1CC(O)C[n+]1cc2ccccc2cc1C was read as Caspase-1 inhib -1.5%[11.5 µM], 15-hLO inh 27.1%[11.4 µM], DNA Pol III inh -3.0%[11.4 µM], Tau filament bind inconclusive and Casp7 inh 0.6%[11.5 µM].
O=C(O)[C@@H]1[C@@H]2C[C@H]([C@@H](Br)[C@H]2N2C(=O)CCC2=O)[C@@H]1C(=O)O was read as Caspase-1 inhib -0.5%[11.5 µM], 15-hLO inh 16.6%[11.4 µM], DNA Pol III inh -4.1%[11.4 µM], Tau filament bind -3.0%[11.4 µM] and Casp7 inh -1.4%[11.5 µM].
CCN(CCNS(=O)(=O)c1ccc2c(c1)oc(=O)n2C)c1ccccc1 was read as Caspase-1 inhib -4.0%, 15-hLO inh 5.4%, DNA Pol III inh -2.7%, Tau filament bind -20.9% and Casp7 inh -0.1%.
For CC1CCC2C(=O)N3C(CCC(C)[C@@H]3c3ccc(-c4ccco4)cc3)C(=O)N2C1c1cccc(N2CCCC2=O)c1 (stereo partly specified) the results were Caspase-1 inhib -2.5%[11.5 µM], 15-hLO inh 5.01µM* and Casp7 inh 1.0%[11.5 µM].
`Cn1c(SCC(=O)c2cc3ccccc3o2)nnc1-c1ccccc1` gave Caspase-1 inhib -3.1%, 15-hLO inh -2.7%, DNA Pol III inh -6.1%, Tau filament bind 3.6% and Casp7 inh -0.6%.
For CCN(CC)C(=O)CSc1ncnc2c(-c3cccs3)nsc12 the results were Caspase-1 inhib -14.1%, 15-hLO inh -11.3%, DNA Pol III inh -1.1%, Tau filament bind 20µM* and Casp7 inh -22.6%.
Screening Cc1c(Cl)ccc2c1NC(=O)[C@]21[C@@H]2C(=O)N(Cc3ccccc3)C(=O)[C@@H]2[C@@H]2CCCN21 returned Caspase-1 inhib -6.7%, 15-hLO inh inconclusive, DNA Pol III inh -2.5%, Tau filament bind 25.1µM* and Casp7 inh -17.2%.
`COc1cccc(N2C(=O)CC(Nc3ccc(N4CCOCC4)cc3)C2=O)c1` (stereo unspecified) gave Caspase-1 inhib -0.1%, 15-hLO inh 12.6µM* and Casp7 inh -1.0%.
`COc1cc2nc(N3CC=[N+](C(=O)c4ccco4)CC3)nc(N)c2cc1OC` gave Caspase-1 inhib 1.3%, 15-hLO inh 8.9%, DNA Pol III inh 3.6%, Tau filament bind 7.1% and Casp7 inh -1.2%.
For CC(=O)N[C@@H]1CONC1=O the results were Caspase-1 inhib -2.2%[11.5 µM], 15-hLO inh 1.8%[11.4 µM], DNA Pol III inh -10.7%[11.4 µM], Tau filament bind 4.2%[11.4 µM] and Casp7 inh -0.2%[11.5 µM].
CCc1ccc2oc(-c3cc(N)ccc3Cl)nc2c1 was read as Caspase-1 inhib -3.3%, 15-hLO inh inconclusive, DNA Pol III inh -3.0%, Tau filament bind 7.1% and Casp7 inh -2.1%.
For O=C(O)CCc1c2ccc(=O)c(O)c-2oc2c(O)c(O)ccc12 the results were Caspase-1 inhib -5.1%[11.5 µM], 15-hLO inh 3.16µM*, DNA Pol III inh 0.0794µM*, Tau filament bind 3.16µM* and Casp7 inh -20.4%[11.5 µM].
Screening CC(NC(=O)CC1Nc2ccccc2NC1=O)c1ccccc1 (stereo unspecified) returned Caspase-1 inhib -0.3%, 15-hLO inh inconclusive, DNA Pol III inh -2.5%, Tau filament bind -1.0% and Casp7 inh -1.4%.
Screening COc1ccccc1-c1nccc(NCc2cnc(C)cn2)n1 returned Caspase-1 inhib -1.4%, 15-hLO inh 15.8µM*, DNA Pol III inh -6.1%, Tau filament bind 4.5% and Casp7 inh 1.2%.
Screening COc1ccc(N2CCC(CNS(=O)(=O)c3cccc(C(F)(F)F)c3)C2)cc1 (stereo unspecified) returned Caspase-1 inhib -2.8%, 15-hLO inh 0.794µM*, DNA Pol III inh -4.5%, Tau filament bind 1.26µM* and Casp7 inh -0.8%.
Screening CCN(CC)CCN1C(=O)c2oc3ccccc3c(=O)c2C1c1cccc(Br)c1 (stereo unspecified) returned Caspase-1 inhib -5.6%, 15-hLO inh 2.8%, DNA Pol III inh -2.7%, Tau filament bind 25.1µM* and Casp7 inh -2.3%.
CC(=O)c1c(COC(=O)c2cccnc2)nc2ccccc2[n+]1[O-] was read as Caspase-1 inhib -1.8%, 15-hLO inh 6.7%, DNA Pol III inh -5.3%, Tau filament bind 20µM* and Casp7 inh -6.6%.
CC1=NN(c2ccccc2)C(=O)[C@@H]1N=Nc1ccc(S(N)(=O)=O)cc1 was read as Caspase-1 inhib 2.4%[11.5 µM], 15-hLO inh 3.9%[11.4 µM], DNA Pol III inh -11.4%[11.4 µM], Tau filament bind 3.98µM* and Casp7 inh -1.0%[11.5 µM].
Cc1ccc(Cl)cc1N1CCN(C(=O)CCS(=O)(=O)c2cccc3nonc23)CC1 was read as Caspase-1 inhib -3.3%, 15-hLO inh -25.4%, DNA Pol III inh -1.2%, Tau filament bind 12.6µM* and Casp7 inh -1.4%.
`O=C(NC12CC3CC(CC(C3)C1)C2)c1cc2nc(-c3ccco3)cc(C(F)(F)F)n2n1` gave 15-hLO inh -9.2%, DNA Pol III inh -5.1%, Tau filament bind 12.6µM* and Casp7 inh inconclusive.
Screening CCCCCCCC/C=C\CCCCCCCC(=O)NCc1ccc(O)c(OC)c1 returned Caspase-1 inhib -1.0%, 15-hLO inh 2.6%[25.6 µM], DNA Pol III inh 2.5%, Tau filament bind 39.8µM* and Casp7 inh -6.4%.
COc1ccc(C(=O)CSc2nn3c(=O)c(C(C)(C)C)nnc3s2)cc1 was read as Caspase-1 inhib 0.4%, 15-hLO inh inconclusive, DNA Pol III inh -14.6%, Tau filament bind 2.0% and Casp7 inh 0.2%.
